Experimental data taken from PubChem BioAssay.
Active and inactive are the calls of the source. Unless noted, the rule behind the calls is not given here.

Tests used:
[1] = compound effects on lung adenocarcinoma cell viability – A549, calcein-AM fluorescence, 48 h, basal, profiling panel (AID 1162); conditions: higher = more signal; note: test concentration not given here
[2] = compound effects on differentiated 3T3-L1 adipocyte viability – cell-based, 3T3-L1 adipocytes, calcein-AM fluorescence, 48 h, basal, profiling panel (AID 1163); conditions: 3T3-L1 adipocytes viability, higher = more signal; note: test concentration not given here
[3] = compound effects on hepatocellular carcinoma cell viability – HepG2, calcein-AM fluorescence, 48 h, basal, profiling panel (AID 1164); conditions: higher = more signal; note: test concentration not given here
[4] = compound effects on multiple myeloma cell viability – MM1S, calcein-AM fluorescence, 48 h, basal, profiling panel (AID 1165); conditions: higher = more signal; note: test concentration not given here
[5] = calcein-AM signal in unstimulated myeloma cells – cell-based, calcein-AM fluorescence, 48 h, PK04 Diversity Set, profiling panel (AID 1166); conditions: RPMI8226 myeloma viability, higher = more signal;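 note: cells grown under basal conditions without added stimulus; test concentration not given here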
[6] = JC-1 mitochondrial signal, unstimulated HepG2 cells – cell-based, JC-1 fluorescence, 24 h, 100 nL compound, profiling panel (AID 1167); conditions: HepG2 mitochondrial potential, higher = more signal; note: test concentration not given here
[7] = JC-1 mitochondrial signal, unstimulated adipocytes – cell-based, JC-1 fluorescence, 3T3-L1 adipocytes, 24 h, 100 nL compound, profiling panel (AID 1168); conditions: JC-1 mitochondrial fluorescence, higher = more signal, called active from +8 up or from −8 down; note: test concentration not given here
[8] = JC-1 mitochondrial signal, unstimulated myeloma cells – cell-based, JC-1 fluorescence, RPMI8226, 24 h, 100 nL compound, profiling panel (AID 1169); conditions: JC-1 mitochondrial potential fluorescence, higher = more signal; note: test concentration not given here
[9] = JC-1 mitochondrial signal, unstimulated MM1S myeloma – cell-based, JC-1 fluorescence, 24 h, 100 nL compound, profiling panel (AID 1170); conditions: MM1S mitochondrial potential, higher = more signal; note: test concentration not given here
[10] = resazurin metabolic signal in A549 cells – cell-based, resazurin fluorescence, 24 h, PK04 Diversity Set, profiling panel (AID 1171); conditions: A549 viability, higher = more signal, called active from +8 up or from −8 down; note: test concentration not given here
[11] = resazurin metabolic signal in HepG2 cells – cell-based, resazurin fluorescence, 24 h, PK04 Diversity Set, profiling panel (AID 1172); conditions: HepG2 viability, higher = more signal; note: test concentration not given here
[12] = budding yeast growth changes without added modifier – OD600, strain BY4716, 24 h, basal condition, primary screen (AID 1173); conditions: S. cerevisiae BY4716 growth, OD600, 24 h; higher = more signal, called active from +8 up or from −8 down
[13] = viability profiling in MM1S myeloma cells – cell-based, resazurin fluorescence, basal, 24 h, PK04 Diversity Set, profiling panel (AID 1174); conditions: higher = more signal, called active from +8 up or from −8 down; note: test concentration not given here
[14] = target: Dihydroorotate dehydrogenase (quinone), mitochondrial (Plasmodium falciparum (isolate 3D7)) (UniProt Q08210); test: inhibition of P. falciparum DHODH – biochemical, C-terminal His tag, absorbance 600 nm, primary screen (AID 1175); conditions: PfDHODH enzyme, DCIP absorbance 600 nm; higher = more signal, called active from +8 up or from −8 down;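 note: recombinant parasite enzyme with a five histidine tag at its C terminus; test concentration not given here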
Sequence of Dihydroorotate dehydrogenase (quinone), mitochondrial (Plasmodium falciparum (isolate 3D7)) (Q08210 whole entry, looked up): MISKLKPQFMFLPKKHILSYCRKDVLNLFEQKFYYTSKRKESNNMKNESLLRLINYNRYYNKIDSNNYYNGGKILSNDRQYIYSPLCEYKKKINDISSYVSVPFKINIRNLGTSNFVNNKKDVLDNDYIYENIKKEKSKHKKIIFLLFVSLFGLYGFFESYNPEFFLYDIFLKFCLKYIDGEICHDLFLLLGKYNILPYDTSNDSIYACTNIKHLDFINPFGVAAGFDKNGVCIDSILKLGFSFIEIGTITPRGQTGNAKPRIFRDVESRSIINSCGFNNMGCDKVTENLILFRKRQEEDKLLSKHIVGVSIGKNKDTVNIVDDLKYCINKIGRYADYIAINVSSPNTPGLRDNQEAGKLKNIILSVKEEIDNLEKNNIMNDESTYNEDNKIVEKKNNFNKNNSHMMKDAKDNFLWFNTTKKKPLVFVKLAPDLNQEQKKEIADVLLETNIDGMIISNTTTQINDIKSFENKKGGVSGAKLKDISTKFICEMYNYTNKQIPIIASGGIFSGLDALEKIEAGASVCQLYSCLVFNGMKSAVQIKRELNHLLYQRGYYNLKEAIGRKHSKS

[15] = inhibition of PAO1 biofilm formation – strain PAO1, LB-PBS medium, absorbance 600 nm, primary screen (AID 1176); note: test concentration not given here; conditions: P. aeruginosa PAO1 growth/biofilm, A600, 12 h; higher = more signal
[16] = growth modulation of vineyard yeast isolate – strain RM11-1a, OD600, basal, 24 h, primary screen (AID 1177);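 note: cultures grown under basal conditions with no added stressor; test concentration not given here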; conditions: S. cerevisiae RM11-1a growth, OD600, 24 h; higher = more signal, called active from +8 up or from −8 down
[17] = growth of efflux-deficient E. coli DRC39 – strain DRC39, OD650, 24 h, E. coli filamentation inducers, primary screen (AID 1178);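 note: growth measured as culture turbidity by optical density at 650 nm; test concentration not given here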; conditions: E. coli DRC39 acrAB, higher = more signal, called active from +8 up or from −8 down
[18] = growth of efflux-deficient E. coli DRC39 – strain DRC39, OD650, 48 h, E. coli filamentation inducers, primary screen (AID 1179);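 note: screen aims at cell division blockers that make cells filament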; conditions: E. coli DRC39 delta-acrAB growth, higher = more signal, called active from +8 up or from −8 down
[19] = viability profiling in RPMI8226 myeloma cells – cell-based, resazurin fluorescence, basal, 24 h, PK04 Diversity Set, profiling panel (AID 1180); conditions: higher = more signal;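 note: RPMI8826 multiple myeloma cell line at 5000 cells per well; test concentration not given here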
[20] = target: E3 ubiquitin-protein ligase XIAP (Homo sapiens) (UniProt P98170); test: small molecules binding XIAP protein – biophysical, small-molecule microarray, fluorescence 635 nm, primary screen (AID 1181); conditions: higher = more signal;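 note: score merges 667 nm emission and signal to noise over triplicate slides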
Sequence of E3 ubiquitin-protein ligase XIAP (Homo sapiens) (P98170 whole entry, looked up): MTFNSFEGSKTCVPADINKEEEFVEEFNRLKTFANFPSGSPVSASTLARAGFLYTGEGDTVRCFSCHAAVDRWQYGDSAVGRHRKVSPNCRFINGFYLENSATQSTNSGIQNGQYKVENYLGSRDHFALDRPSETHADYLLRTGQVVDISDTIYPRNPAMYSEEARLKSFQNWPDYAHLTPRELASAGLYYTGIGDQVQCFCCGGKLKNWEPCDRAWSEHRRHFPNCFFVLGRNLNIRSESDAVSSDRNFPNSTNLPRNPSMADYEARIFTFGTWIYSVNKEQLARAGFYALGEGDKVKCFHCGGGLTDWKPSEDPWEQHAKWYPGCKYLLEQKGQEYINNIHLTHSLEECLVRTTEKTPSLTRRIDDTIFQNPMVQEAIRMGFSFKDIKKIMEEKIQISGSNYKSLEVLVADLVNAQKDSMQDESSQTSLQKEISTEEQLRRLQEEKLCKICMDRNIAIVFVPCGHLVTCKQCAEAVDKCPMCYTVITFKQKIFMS

| SMILES | z-score [1] | z-score [2] | z-score [3] | z-score [4] | z-score [5] | z-score [6] | z-score [7] | z-score [8] | z-score [9] | z-score [10] | z-score [11] | z-score [12] | z-score [13] | composite z-score [14] | z-score [15] | z-score [16] | z-score [17] | z-score [18] | z-score [19] | composite z-score [20] |
| --- | --- | --- | --- | --- | --- | --- | --- | --- | --- | --- | --- | --- | --- | --- | --- | --- | --- | --- | --- | --- |
| [N-]=[N+]=Nc1ccccc1[C@H]1OC(c2ccc(OCCCO)cc2)=N[C@@]1(Cc1ccccc1)C(=O)NCCN1CCOCC1 | -0.449 | 0.91 | -1.21 | -2 | -3.41 | 2.36 | 1.83 (inactive) | -1.06 | -0.638 | -2 (inactive) | -0.564 | -2.44 (inactive) | -1.5 (inactive) | 0.73 (inactive) | 0.314 (inactive) | 0.964 (inactive) | 2.03 (inactive) | 0.627 (inactive) | -1.74 | 0.643 |
| CCOC(=O)C[C@H]1[C@H](OC(=O)c2cc3ccccc3oc2=O)[C@@H](NC(=O)c2ccc3ccccc3n2)c2cc(OCCCO)ccc2N1C(=O)Cc1ccc(OC)cc1 | 0.308 | 0.499 | -0.355 | 0.765 | -0.946 | 0.492 | -0.362 (inactive) | 0.498 | -0.423 | 0.711 (inactive) | 1.16 | -0.105 (inactive) | -0.76 (inactive) | -0.543 (inactive) | -1 (inactive) | 0.796 (inactive) | 0.662 (inactive) | 0.0535 (inactive) | -0.284 | -0.173 |
| CC1CC/C=C\[C@H]2OC34C=CCN(C(C)C)C(=O)[C@H]3N(CCO)C(=O)[C@@H]4C2C(=O)O1 (stereo not given in full) | 0.649 | 0.668 | -0.255 | 0.824 | -1.11 | 0.813 | 0.691 (inactive) | 0.021 | 1.65 | -0.969 (inactive) | -0.961 | 0.486 (inactive) | 0.802 (inactive) | 0.705 (inactive) | -0.413 (inactive) | 0.651 (inactive) | 0.764 (inactive) | 0.341 (inactive) | 0.838 | 0.0484 |
| COc1cc2c(cc1O)C(c1cccs1)N(Cc1cc3c(cc1Br)OCO3)CC2 (stereo not given) | -1.67 | -0.406 | -3.83 | -3.19 | -4.43 | -3.57 | -0.0381 (inactive) | -0.976 | -0.488 | -0.741 (inactive) | -0.608 | -1.4 (inactive) | -0.511 (inactive) | -1.88 (inactive) | -0.227 (inactive) | 0.488 (inactive) | -0.284 (inactive) | -1 (inactive) | -1.59 | 0.483 |
| O=C1C2C=CC(C(O)C3CC=CCC3)N(Nc3ccccc3)C2C(=O)N1c1ccccc1 (stereo not given) | -1.05 | -0.0629 | -1.2 | -1.13 | -1.14 | -2.47 | -0.858 (inactive) | 0.173 | -1.02 | -0.728 (inactive) | -0.868 | -1.22 (inactive) | -1.57 (inactive) | -0.558 (inactive) | 1.18 (inactive) | -0.197 (inactive) | -0.572 (inactive) | -0.658 (inactive) | -1.12 | 0.251 |
| [N-]=[N+]=Nc1ccccc1C[C@]1(C(=O)N2CCOCC2)COC(c2ccc(OCCCO)cc2)=N1 | 0.462 | 1.31 | -0.603 | -1.43 | -0.314 | 0.943 | -0.491 (inactive) | -0.571 | 0.615 | 1.63 (inactive) | 1.27 | -3.78 (inactive) | 0.632 (inactive) | 0.265 (inactive) | -0.537 (inactive) | -0.85 (inactive) | 1.08 (inactive) | 0.906 (inactive) | 1.02 | 0.138 |
